# Results: PubChem BioAssay
# The source made the active and inactive calls.
# Legend:
# [1] = small molecules captured by biotinylated probe aFSTL3 – biochemical, small-molecule microarray, fluorescence 635/667, stem cell growth factor project, primary screen (AID 1064); conditions: higher = more signal;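 also: measures binding of the biotinylated anti-FSTL3 antibody to printed compounds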
# [2] = binders from COS7 lysate, DM2A8 probe, primary screen, torsin A project, cell lysate, small-molecule microarray, fluorescence 635/667 (AID 1065); conditions: higher = more signal, COS7 lysate expressing mutant human TOR1A
# [3] = small molecules captured by biotinylated probe aFGF2 – biochemical, small-molecule microarray, fluorescence 635/667, stem cell growth factor project, primary screen (AID 1067); conditions: higher = more signal;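 also: measures binding of biotinylated aFGF2 protein to printed compounds on slides; z-score merges feature fluorescence and signal-to-noise across triplicate slides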
# [4] = small molecules captured by biotinylated probe aFGF10 – biochemical, small-molecule microarray, fluorescence 635/667, stem cell growth factor project, primary screen (AID 1071); conditions: higher = more signal;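 also: score merges 667 nm spot intensity and signal to noise from triplicate slides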
# [5] = target: Neurogenic locus notch homolog protein 2 (Homo sapiens) (UniProt Q04721); test: small molecules binding Notch2 protein – biochemical, small-molecule microarray, 635 nm fluorescence, stem cell growth factors, primary screen (AID 1073); conditions: higher = more signal
# [6] = target: Pro-neuregulin-1, membrane-bound isoform (Homo sapiens) (UniProt Q02297); test: small molecules binding neuregulin-1 protein – biochemical, small-molecule microarray, fluorescence 635/667, psychiatric disease protein project, primary screen (AID 1075); conditions: NRG1 binding, 635 nm fluorescence, higher = more signal;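 also: score combines 667 nm spot fluorescence with signal to noise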
# [7] = test system: Neuregulin-1 EGF-like domain; test: small molecules binding NRG1 EGF domain – biochemical, small-molecule microarray, 635 nm fluorescence, primary screen (AID 1081); conditions: higher = more signal;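 also: binding of the protein to compounds printed on small-molecule microarray slides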
# [8] = FRG1 expression reporter modulators in myotubes – cell-based, C2C12 myotubes, firefly/Renilla luciferase, luminescence, FRG1 inhibition for FSHD, primary screen (AID 1084); conditions: FRG1 promoter luciferase, higher = more signal, called active from +8 up or from −8 down
# [9] = small molecules captured by biotinylated probe aFST – biochemical, small-molecule microarray, fluorescence 635/667, stem cell growth factor project, primary screen (AID 1086); conditions: higher = more signal;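 also: score merges 667 nm fluorescence with signal-to-noise of each printed compound spot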
# [10] = binders of probe aHhip on microarray, primary screen, stem cell growth factor project, biochemical, small-molecule microarray, fluorescence 635/667 (AID 1087); conditions: higher = more signal;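 also: score merges spot fluorescence at 667nm with spot signal to noise ratio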
# Neurogenic locus notch homolog protein 2 (Homo sapiens), sequence (Q04721 whole entry, looked up, canonical isoform): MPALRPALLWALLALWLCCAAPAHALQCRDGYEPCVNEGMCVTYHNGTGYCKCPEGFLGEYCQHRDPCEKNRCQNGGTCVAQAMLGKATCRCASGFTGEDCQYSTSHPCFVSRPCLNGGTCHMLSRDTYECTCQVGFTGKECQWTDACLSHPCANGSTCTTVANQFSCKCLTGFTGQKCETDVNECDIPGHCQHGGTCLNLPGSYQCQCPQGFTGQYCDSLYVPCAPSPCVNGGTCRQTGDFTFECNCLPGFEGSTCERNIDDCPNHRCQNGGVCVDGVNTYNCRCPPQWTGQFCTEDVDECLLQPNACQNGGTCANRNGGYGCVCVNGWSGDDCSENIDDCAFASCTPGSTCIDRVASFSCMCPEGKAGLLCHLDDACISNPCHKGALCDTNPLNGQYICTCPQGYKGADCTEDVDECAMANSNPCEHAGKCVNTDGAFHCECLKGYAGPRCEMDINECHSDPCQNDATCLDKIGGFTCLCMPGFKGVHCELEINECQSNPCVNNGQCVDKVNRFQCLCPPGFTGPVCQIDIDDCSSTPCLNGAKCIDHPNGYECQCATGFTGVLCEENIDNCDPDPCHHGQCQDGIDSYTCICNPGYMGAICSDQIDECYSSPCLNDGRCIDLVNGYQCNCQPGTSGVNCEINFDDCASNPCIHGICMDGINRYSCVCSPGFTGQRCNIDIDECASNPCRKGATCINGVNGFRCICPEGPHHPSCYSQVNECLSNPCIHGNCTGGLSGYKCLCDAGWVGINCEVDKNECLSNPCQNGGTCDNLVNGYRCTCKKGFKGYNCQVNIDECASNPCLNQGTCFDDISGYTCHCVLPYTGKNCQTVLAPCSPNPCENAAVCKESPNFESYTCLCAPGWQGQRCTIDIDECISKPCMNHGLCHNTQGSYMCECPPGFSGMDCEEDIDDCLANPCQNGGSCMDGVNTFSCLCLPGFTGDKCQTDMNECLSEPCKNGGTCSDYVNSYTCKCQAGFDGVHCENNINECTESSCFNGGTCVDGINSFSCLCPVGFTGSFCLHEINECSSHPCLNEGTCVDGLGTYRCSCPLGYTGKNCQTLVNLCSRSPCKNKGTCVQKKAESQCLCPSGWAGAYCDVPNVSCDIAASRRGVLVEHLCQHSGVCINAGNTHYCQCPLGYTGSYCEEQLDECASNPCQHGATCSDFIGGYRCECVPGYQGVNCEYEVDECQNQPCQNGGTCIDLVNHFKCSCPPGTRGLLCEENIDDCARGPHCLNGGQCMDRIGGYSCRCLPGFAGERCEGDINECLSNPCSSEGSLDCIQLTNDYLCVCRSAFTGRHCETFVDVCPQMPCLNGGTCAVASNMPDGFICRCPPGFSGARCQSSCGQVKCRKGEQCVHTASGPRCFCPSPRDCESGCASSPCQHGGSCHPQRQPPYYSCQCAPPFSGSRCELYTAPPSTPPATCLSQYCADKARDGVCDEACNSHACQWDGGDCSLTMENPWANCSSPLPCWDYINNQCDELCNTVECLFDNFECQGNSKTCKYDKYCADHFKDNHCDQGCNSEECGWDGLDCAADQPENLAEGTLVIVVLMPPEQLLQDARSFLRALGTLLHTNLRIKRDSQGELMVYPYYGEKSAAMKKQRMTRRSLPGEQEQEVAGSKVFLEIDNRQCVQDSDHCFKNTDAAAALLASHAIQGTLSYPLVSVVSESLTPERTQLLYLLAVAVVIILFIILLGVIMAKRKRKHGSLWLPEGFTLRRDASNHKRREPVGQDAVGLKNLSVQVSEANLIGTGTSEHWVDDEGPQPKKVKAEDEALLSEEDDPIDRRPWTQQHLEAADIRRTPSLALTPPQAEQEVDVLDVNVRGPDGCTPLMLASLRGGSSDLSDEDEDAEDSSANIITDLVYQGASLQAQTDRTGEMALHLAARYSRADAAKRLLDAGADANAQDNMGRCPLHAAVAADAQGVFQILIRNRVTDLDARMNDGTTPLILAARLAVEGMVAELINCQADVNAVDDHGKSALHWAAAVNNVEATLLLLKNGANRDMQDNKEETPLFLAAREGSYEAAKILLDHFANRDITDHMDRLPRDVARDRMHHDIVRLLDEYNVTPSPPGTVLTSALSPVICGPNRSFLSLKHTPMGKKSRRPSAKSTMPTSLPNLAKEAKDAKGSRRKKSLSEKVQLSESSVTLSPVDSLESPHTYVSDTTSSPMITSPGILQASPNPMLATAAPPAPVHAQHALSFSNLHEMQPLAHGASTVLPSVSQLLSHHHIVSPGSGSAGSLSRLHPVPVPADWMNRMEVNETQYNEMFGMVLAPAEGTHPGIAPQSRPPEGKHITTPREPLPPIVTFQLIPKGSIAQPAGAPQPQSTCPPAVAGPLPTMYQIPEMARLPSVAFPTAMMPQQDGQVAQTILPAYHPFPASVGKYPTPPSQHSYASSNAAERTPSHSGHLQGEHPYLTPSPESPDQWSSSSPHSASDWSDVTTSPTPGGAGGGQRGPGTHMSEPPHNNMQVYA
# Pro-neuregulin-1, membrane-bound isoform (Homo sapiens), sequence (Q02297 whole entry, looked up, the tested form may be a part, canonical isoform): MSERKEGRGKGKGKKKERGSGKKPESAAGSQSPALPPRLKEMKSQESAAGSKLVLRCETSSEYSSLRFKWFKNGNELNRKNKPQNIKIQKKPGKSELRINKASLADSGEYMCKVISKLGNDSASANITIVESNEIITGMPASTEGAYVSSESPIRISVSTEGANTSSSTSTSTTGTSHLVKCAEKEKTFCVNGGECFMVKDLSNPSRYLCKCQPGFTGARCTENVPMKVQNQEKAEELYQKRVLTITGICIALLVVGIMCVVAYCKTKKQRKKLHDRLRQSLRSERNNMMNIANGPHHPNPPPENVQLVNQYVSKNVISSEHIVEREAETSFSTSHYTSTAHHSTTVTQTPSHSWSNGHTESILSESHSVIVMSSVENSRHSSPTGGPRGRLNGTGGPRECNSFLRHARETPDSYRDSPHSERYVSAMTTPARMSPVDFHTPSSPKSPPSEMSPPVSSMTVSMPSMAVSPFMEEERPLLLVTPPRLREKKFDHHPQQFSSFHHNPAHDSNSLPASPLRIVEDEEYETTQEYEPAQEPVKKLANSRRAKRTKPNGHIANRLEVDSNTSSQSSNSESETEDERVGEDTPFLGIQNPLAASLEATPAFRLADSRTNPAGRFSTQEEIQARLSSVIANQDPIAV
compound,measurement,setting,value
COC(=O)[C@@]1(Cc2ccc(OC)cc2)[C@H]2c3cc(C(=O)N(C)C)n(Cc4ccc(S(C)(=O)=O)cc4)c3C[C@H]2CN1C(=O)c1ccccc1,composite z-score,[1],1.12
same,composite z-score,[2],0.325
same,composite z-score,[3],0.27
same,composite z-score,[4],0.178
same,composite z-score,[5],1.24
same,composite z-score,[6],1.64
same,composite z-score,[7],1.31
same,z-score,[8],-1.49 (inactive)
same,composite z-score,[9],1.46
same,composite z-score,[10],0.296
Cc1ccc(S[C@]2(C(=O)NC3CC3)CC(=O)N(Cc3ccccc3)[C@@H]2c2ccc(CO)cc2I)cc1,composite z-score,[1],0.433
same,composite z-score,[2],-0.703
same,composite z-score,[3],-0.146
same,composite z-score,[4],0.333
same,composite z-score,[5],-0.823
same,composite z-score,[6],1.23
same,composite z-score,[7],0.966
same,z-score,[8],-2.74 (inactive)
same,composite z-score,[9],-0.73
same,composite z-score,[10],-0.0047
[N-]=[N+]=NCc1ccccc1[C@@H]1OC(c2ccc(OCCCO)cc2)=N[C@]1(Cc1ccccc1)C(N)=O,composite z-score,[1],0.0286
same,composite z-score,[2],-0.187
same,composite z-score,[3],0.0062
same,composite z-score,[4],0.98
same,composite z-score,[5],1.6
same,composite z-score,[6],1.99
same,composite z-score,[7],1.29
same,z-score,[8],2.02 (inactive)
same,composite z-score,[9],1.35
same,composite z-score,[10],-0.249
C=CCN1C(=O)[C@@]2(Cc3ccccc31)N=C(c1ccc(OCCCO)cc1)O[C@H]2c1ccccc1,composite z-score,[1],1.12
same,composite z-score,[2],0.282
same,composite z-score,[3],0.0085
same,composite z-score,[4],-0.112
same,composite z-score,[5],1.01
same,composite z-score,[6],1.24
same,composite z-score,[7],1.23
same,z-score,[8],-2.07 (inactive)
same,composite z-score,[9],0.83
same,composite z-score,[10],-0.144
C=C[C@H](CO[Si](CC)(CC)CC)N(Cc1ccc(OC(C)=O)c(OC)c1)S(=O)(=O)c1ccc(Br)cc1,composite z-score,[1],0.572
same,composite z-score,[2],1.64
same,composite z-score,[3],0.365
same,composite z-score,[4],0.326
same,composite z-score,[5],-0.156
same,composite z-score,[6],1.27
same,composite z-score,[7],1.05
same,z-score,[8],-2.48 (inactive)
same,composite z-score,[9],1.22
same,composite z-score,[10],-0.0788
O=C(NCCN1CCOCC1)[C@@H]1c2ccccc2C(=O)N(C2CCCCC2)[C@H]1c1ccc(CO)cc1,composite z-score,[1],0.64
same,composite z-score,[2],-0.324
same,composite z-score,[3],-0.0616
same,composite z-score,[4],-0.413
same,composite z-score,[5],-0.194
same,composite z-score,[6],0.96
same,composite z-score,[7],0.872
same,z-score,[8],-0.658 (inactive)
same,composite z-score,[9],0.106
same,composite z-score,[10],-0.271
CN(C)CCCCCCNC(=O)[C@@H]1C[C@@H]2C(=O)N[C@@H](Cc3ccccc3)C(=O)N2[C@@H]1c1ccc(O)cc1,composite z-score,[1],0.361
same,composite z-score,[2],1.57
same,composite z-score,[3],0.0127
same,composite z-score,[4],0.439
same,composite z-score,[5],0.644
same,composite z-score,[6],1.07
same,composite z-score,[7],1.42
same,z-score,[8],3.06 (inactive)
same,composite z-score,[9],0.901
same,composite z-score,[10],-0.0196
CCOC(=O)C[C@H]1[C@H](OC(=O)c2ccc(C(=O)c3ccccc3)cc2)[C@@H](NC(=O)c2ccccc2)c2cc(OCCCO)ccc2N1C(=O)c1ccc2ccccc2n1,composite z-score,[1],-0.416
same,composite z-score,[2],0.0991
same,composite z-score,[3],-0.0206
same,composite z-score,[4],0.234
same,composite z-score,[5],1.27
same,composite z-score,[6],0.682
same,composite z-score,[7],0.417
same,z-score,[8],-0.266 (inactive)
same,composite z-score,[9],0.314
same,composite z-score,[10],0.107
C=C(CCCC)/C(=C/C[C@H](OC(C)=O)c1ccccc1OCCO)c1cc(C(=O)OC)ccc1OC,composite z-score,[1],-0.198
same,composite z-score,[2],-0.268
same,composite z-score,[3],-0.134
same,composite z-score,[4],0.339
same,composite z-score,[5],-0.264
same,composite z-score,[6],-0.35
same,composite z-score,[7],0.48
same,z-score,[8],-0.214 (inactive)
same,composite z-score,[9],-0.201
same,composite z-score,[10],-0.134
C=CCC(OC(C)=O)[C@@H]1[C@@H](N(Cc2cc3ccccc3o2)C(=O)c2cccc3ccccc23)c2cc(OCCCO)ccc2N1C(=O)c1ccc(-c2ccccc2)cc1 (stereo not given in full),composite z-score,[1],0.118
same,composite z-score,[2],-0.203
same,composite z-score,[3],-0.108
same,composite z-score,[4],0.0904
same,composite z-score,[5],0.0918
same,composite z-score,[6],0.142
same,composite z-score,[7],-0.164
same,z-score,[8],-0.408 (inactive)
same,composite z-score,[9],0.101
same,composite z-score,[10],-0.137
CC(C)C[C@@H]1NC(=O)[C@H](C(C)C)NC(=O)[C@@]23C(=O)N[C@@H](Cc4ccccc4)C2[C@H](C)[C@@]2(C)O[C@H]2C3/C=C/CC/C=C/CNC1=O (stereo not given in full),composite z-score,[1],-0.368
same,composite z-score,[2],0.0032
same,composite z-score,[3],-0.144
same,composite z-score,[4],0.518
same,composite z-score,[5],0.729
same,composite z-score,[6],0.133
same,composite z-score,[7],1.02
same,z-score,[8],-0.537 (inactive)
same,composite z-score,[9],0.0815
same,composite z-score,[10],-0.0061
COC(=O)[C@@]1(Cc2ccccc2)[C@H]2c3cc(C(=O)N4CCCC4)n(Cc4ccc(S(C)(=O)=O)cc4)c3C[C@H]2CN1C(=O)c1ccccc1,composite z-score,[1],1
same,composite z-score,[2],0.0844
same,composite z-score,[3],0.371
same,composite z-score,[4],-0.0015
same,composite z-score,[5],1.68
same,composite z-score,[6],1.66
same,composite z-score,[7],1.31
same,z-score,[8],1.45 (inactive)
same,composite z-score,[9],1.23
same,composite z-score,[10],0.939
